D3 ag: qHTS of D3 Dopamine Receptor Agonist: qHTS; D(3) dopamine receptor (Homo sapiens), P35462; D3R DiscoveRx beta-arrestin cells, luminescence, 90 min; max activation, %; hit rate 0.58% among 410,000; AID 652048, 2013; in the data active = max activation above about 30%; also: 0% is about no effect
Target sequence (P35462 whole entry, looked up): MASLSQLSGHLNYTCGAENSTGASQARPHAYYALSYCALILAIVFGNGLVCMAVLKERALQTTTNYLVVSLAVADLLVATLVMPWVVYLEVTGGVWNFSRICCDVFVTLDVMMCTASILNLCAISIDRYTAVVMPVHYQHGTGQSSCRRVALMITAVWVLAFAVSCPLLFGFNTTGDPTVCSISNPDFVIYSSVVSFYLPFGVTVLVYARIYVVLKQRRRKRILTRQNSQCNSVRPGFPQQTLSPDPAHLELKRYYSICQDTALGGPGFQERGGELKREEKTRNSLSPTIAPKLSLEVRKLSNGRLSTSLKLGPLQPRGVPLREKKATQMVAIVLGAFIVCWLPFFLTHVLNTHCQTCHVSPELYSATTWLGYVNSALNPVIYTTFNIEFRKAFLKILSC
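Agonist-mode cell screen: cells plated at 1500/well and incubated overnight at 37 °C, then exposed to library compounds for 90 min at 37 °C. Detection reagent was added for 30–60 min at room temperature, and luminescence was read.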
RGS4 inhibitor: Inhibitors of Regulator of G Protein Signaling (RGS) 4: qHTS; hit rate 0.039% among 390,000; AID 504845, 2011; Transcreener GDP fluorescence polarization, RGS4-accelerated GTP hydrolysis; Potency, µM (series often up to 114 µM), for the others: at the highest dose activity change, negative = inhibition, most hits filed as inhibitors; active = well fitted inhibition curve with a large enough effect; inconclusive = small, poorly fitted or top-dose-only effect; inactive = no such curve, though single readings can be large or run the other way; also: potency is read from the fitted curve at half-maximal effect; % is scaled to controls: 0 for no effect and ±100 for the full control effect; nearly all actives have a fitted effect of over 75% in size
Target sequence (P49798 whole entry, looked up): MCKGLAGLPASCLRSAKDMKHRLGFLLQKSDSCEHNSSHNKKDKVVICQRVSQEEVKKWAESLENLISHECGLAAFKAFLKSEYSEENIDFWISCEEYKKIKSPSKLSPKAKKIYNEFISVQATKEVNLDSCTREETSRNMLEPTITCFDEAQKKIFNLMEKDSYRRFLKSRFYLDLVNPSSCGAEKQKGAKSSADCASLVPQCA
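MLSMR compounds (23 nl, pin-transferred) preincubated 10 min at room temperature with a 500nM (2x) first reagent, then RGS4 at 900nM (2x) plus Transcreener GDP mix added; fluorescence polarization (620/688 nm) read before and after 90 min at 30 °C.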
D3 antag: qHTS of D3 Dopamine Receptor Antagonist: qHTS; hit rate 2.5% among 360,000; D(3) dopamine receptor (Homo sapiens), P35462; D3R cells, DiscoveRx beta-arrestin luminescence, antagonist mode; hits give low values; AID 652054, 2013; max response, negative = inhibition, %; in the data active = max response below about -50%; inconclusive = no clear call, values can overlap the other calls; also: % is scaled to controls: 0 for no effect and ±100 for the full control effect
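Cells expressing the human receptor were seeded at 1500 cells/well, incubated overnight at 37 degrees C in 5% CO2, then exposed to library compounds with dopamine controls for 90 minutes at 37 degrees C before luminescent detection.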
PI4K2A inh: qHTS for small molecular inhibitors of PI4K2A; activity change, negative = inhibition, % at 76.9 µM; purified PI4K2A, ADP-Glo luminescence, 1 h; hits give low values; hit rate 0.13% among 420,000; AID 1346378, 2018; in the data active = activity change below about -50%; inconclusive = mostly about -30% to -49%;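 also: -100% = wells without enzyme as full effect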
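Compounds are screened against recombinant PI4K2A using PI as substrate and ATP, the latter dispensed at 300 microM. Reactions run one hour at ambient temperature before ADP-Glo detection; full inhibition defined by wells lacking enzyme.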
pAkt inh: HTS Assay for Inhibitors of Akt Phophorylation: Primary Screen; activity change, % for hits at 50 µM; AID 651550, 2012; hit rate 0.32% among 360,000; Neuro2A IGF-stimulated pAkt S473 HTRF, 20 min; hits give low values; in the data active = activity change below about -80%; inconclusive = mostly about -51% to -80%; also: % is scaled to controls: 0 for no effect and ±100 for the full control effect
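Neuro2A cells (4,500/well, DMEM with 0.5% FBS) were treated with compound at a single 50 µM final concentration, stimulated with 6 nM IGF for 20 min at 37 °C, and lysed. Phospho-Akt Ser473 was read by HTRF as 665/615 ratio ×10^4.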
LDHA inh: qHTS assay for inhibitors of human lactate dehydrogenase. activity change, % (values are at about 110 or 230 µM). AID 1347041, 2019. purified LDHA, NADH/diaphorase-resazurin fluorescence; hits give low values. hit rate 0.15% among 480,000. L-lactate dehydrogenase A chain (Homo sapiens), P00338; in the data active = activity change below about -30%; inconclusive = mostly about -25% to -30%;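 also: plate controls were DMSO wells for no effect and wells without enzyme for full effect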
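Enzyme activity of human lactate dehydrogenase 5 (2 nM; 0.06 mM NADH, 0.2 mM pyruvate, 5 min, RT) is measured via a resazurin/diaphorase fluorescence readout of residual NADH.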
The depositor's hits bear a star; i = inactive; ? = inconclusive; nt = no result shown; [ ] = remark or other dose. Most compounds without a hit are left out; they make up all but 2.8% or so of the library.

SMILES	D3 ag	RGS4 inhibitor	D3 antag	PI4K2A inh	pAkt inh	LDHA inh
CC1COCCN1C(=O)Cc1nn(C)c(=O)c2ccccc12 (stereo not drawn)	nt	nt	nt	nt	nt	-8
COc1ccc(S(=O)(=O)NCc2ccc(C(=O)NCCN(C)Cc3ccccc3)cc2)cc1	-18	nt	-62*	0	i	-3
COC(=O)Cc1ccc2sc(-c3ccccc3)nc2c1	3	-13%	?	-62*	i	-6
Nc1ncnc2c1ncn2C1CCCC1	20	-11%[56.9 µM]	12	-65*	i	-15
CCOC(=O)c1c(NC(=O)c2cccs2)sc(CC)c1-c1cccs1	62*	11%	31	-1	i	-3
Cc1cc2c(cc1C)NC(c1ccccc1)C1=C(CC(C)(C)CC1=O)N2 (stereo not drawn)	nt	nt	nt	nt	nt	-10
CCOCCCNc1nc2ccccc2nc1NS(=O)(=O)c1ccccc1	nt	nt	nt	nt	nt	7
Cc1noc(C)c1C(=O)OCC(=O)Nc1cccc(F)c1	-7	nt	-62*	-1	i	3
Cc1nc(-c2ccc(C(=O)Nc3ccccc3F)cc2)cs1	1	-10%	-1	-60*	i	-15
c1ccc(CN(CC2=NCCN2)c2ccccc2)cc1	0	7%	-18	2	i	-11
COc1cccc(C(=O)Nc2ccc(C(=O)c3ccccc3)cc2)c1	3	8%	1	1	i	-5
C/C=C(\C)C(=O)NCCN1C2=NC[C@H](Cc3ccccc3)N2C[C@@H]1Cc1ccc(OC)cc1	0	-1%	-52*	3	i	0
O=C(Nc1nnc(SCc2ccc(F)cc2)s1)c1cnccn1	8	-33%	1	1	i	5
C=Cc1ccc(C2=CC(=O)C[C@H](c3ccc(OC)cc3)C2)cc1	-27	-2%	-52*	-6	i	-3
COc1ccc(C(CC(=O)O)NC(=O)Nc2ccccc2)cc1OC (stereo not drawn)	-4	-23%	-2	4	i	-5
CN1CCC(OC(c2ccccc2)c2ccccc2)CC1	-1	-6%	0	-2	i	-3
CCc1ccc(NC(=O)CSc2nc3c(c(=O)n2CCc2ccccc2)SCC3)cc1	nt	nt	nt	nt	nt	0
Cc1nnc(SCC(=O)NC(=O)Nc2ccc3c(c2)OCCO3)s1	-11	18%	-70*	4	i	-6
Oc1cccc(Nc2nc(-c3ccccc3Cl)nc3ccccc23)c1	3	-4%	1	3	i	-3
CSc1nc(SCCO)c2sc3nc(-c4ccco4)c4c(c3c2n1)CC(C)(C)OC4	-1	-51%	10	-17	i	6
CCN1CCN(CCOc2ccc(Br)cc2C)CC1	-26	-7%	?	3	i	?
O=C(c1ccc(S(=O)(=O)N2CCCC2)cc1)N1CCN(Cc2ccc3c(c2)OCO3)CC1	-13	-25%	-52*	-1	i	4
CCSc1nnc(NC(=O)c2ccccc2)s1	4	-25%	10	-5	i	-6
Oc1c(Cl)cc(Cl)cc1C=Nc1ccc(Br)cc1	-16	0%	37	-4	i	1
COc1ccc(C2NC(=O)C(C#N)=C(S)N2c2ccc(C)cc2)cc1OC (stereo not drawn)	-4	-36%	1	-2	i	-1
SMILES	D3 ag	RGS4 inhibitor	D3 antag	PI4K2A inh	pAkt inh	LDHA inh
CN1CCN(CCCN2c3ccccc3Sc3ccc(S(=O)(=O)N(C)C)cc32)CC1	-23	-14%	-53*	0	i	-3
CCOC(=O)C1CCN(C/C=C/c2ccccc2OC)CC1	-57	15%	-68*	0	i	-12
Cc1cc2c(C)nc(N/N=C/c3ccc(F)cc3)nc2o1	3	-22%	-56*	-3	i	2
O=C(CO/N=C1\CCCc2nonc21)Nc1ccc(Br)cc1	-6	11%	-83*	1	i	-6
O=C(c1ccc(Cl)c(S(=O)(=O)Nc2ccc(F)cc2)c1)N1CCN(c2ccccn2)CC1	38*	18%	33	-2	i	-5
COC(=O)c1c(C)c2c(C)cc3ccccn3c-2c1C(=O)OC	-6	13%	8	-2	-104%*	-3
Cc1cc(C(=O)N2CCN(S(=O)(=O)c3ccc(C(C)C)cc3)CC2)c(C)n1C(C)C	nt	nt	nt	nt	nt	-3
Cc1nc(NCCCN2CCOCC2)c2cnn(-c3ccccc3)c2n1	-19	23%	-51*	0	i	-2
Oc1ccc(/C=N/Nc2ncc(Cl)cc2Cl)cc1	-6	5%	-6	-6	i	-6
Cc1ncc(-c2ccc(S(=O)(=O)Nc3cc(Cl)ccc3C)cc2)o1	nt	nt	nt	nt	nt	-2
O=S1(=O)CCC(NS(=O)(=O)/C=C/c2ccccc2)C1 (stereo not drawn)	1	12%	6	8	-114%*	-3
CCCCc1c(-c2ccccc2OC)ncn1Cc1cccc(-c2ccccc2)c1	-21	nt	-108*	-9	i	6
CCOC(=O)C1CCN(C(=O)c2nc3nc(-c4ccco4)cc(C(F)(F)F)n3n2)CC1	nt	nt	nt	nt	nt	-6
COc1ccccc1NC(=O)CSc1nnc(-c2ccccn2)o1	32*	-10%	12	4	i	-1
COCCNCCCCOc1ccc(C)cc1[N+](=O)[O-]	-25	14%	0	7	i	-20
O=C1CC(c2ccccc2)CC(O)=C1C=Nc1ccccc1Cl (stereo not drawn)	-16	-14%	-81*	2	i	-12
COc1ccc(C(=O)Oc2ccc3c(c2)O/C(=C\c2ccc(C(C)(C)C)cc2)C3=O)cc1OC	nt	nt	nt	nt	nt	7
CCc1nnc(NC(=O)c2nnn(-c3ccccc3OC)c2C)s1	nt	nt	nt	nt	nt	-3
CC(C)CN(C(=O)CN1c2ccccc2CC1C)c1c(N)n(Cc2ccccc2)c(=O)[nH]c1=O (stereo not drawn)	nt	nt	nt	nt	nt	-3
CCCn1nnc(NC(=O)c2ccc(-c3cccc(Cl)c3)o2)n1	-6	6%	11	-14	i	-4
O=C(COc1ccc(Br)cc1)N1CCCCCC1	-17	-9%	-59*	-12	i	2
CCOC(=O)N1CCN(C(=O)c2cnn3c(C)c(Cc4ccc(C)cc4)c(C)nc23)CC1	5	-18%	1	7	i	-3
COc1ccc(N2C(=O)c3ccccc3NC2c2cnn(-c3ccccc3)n2)cc1 (stereo not drawn)	nt	nt	nt	nt	nt	0

Assay outcomes: PubChem BioAssay, National Center for Advancing Translational Sciences (NCATS)
